Laboratory results from PubChem BioAssay AID425 (Sanford-Burnham Center for Chemical Genomics, 2006).
“And” between values parts separate entries of the source, which are not always exact repeats. Equal values may be shown once. Screen size: about 110,000 compounds; about 190 (0.17%) were called active. No stated cut-off is given here; in the data, active means inhibition above about 50%; inactive means the rest. Many of the other results were omitted from the sample, so actives are more common in it than they were. Measured potencies and affinities stand elsewhere. Some compounds were tested as several samples or in several runs, with calls that do not always agree.

Each molecule was assayed against Dual specificity protein phosphatase 6 (Rattus norvegicus) (UniProt Q64346) (assay: MKP-3 phosphatase inhibitors, primary screen, biochemical, rat enzyme, in vitro (AID 425;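 further: plate controls were vehicle for no effect and reference inhibitor for full effect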)). Details: recombinant MKP-3 phosphatase activity, fluorescence; at 20 µM; stronger effect = higher value.
Dual specificity protein phosphatase 6 (Rattus norvegicus), sequence (Q64346 whole entry, looked up): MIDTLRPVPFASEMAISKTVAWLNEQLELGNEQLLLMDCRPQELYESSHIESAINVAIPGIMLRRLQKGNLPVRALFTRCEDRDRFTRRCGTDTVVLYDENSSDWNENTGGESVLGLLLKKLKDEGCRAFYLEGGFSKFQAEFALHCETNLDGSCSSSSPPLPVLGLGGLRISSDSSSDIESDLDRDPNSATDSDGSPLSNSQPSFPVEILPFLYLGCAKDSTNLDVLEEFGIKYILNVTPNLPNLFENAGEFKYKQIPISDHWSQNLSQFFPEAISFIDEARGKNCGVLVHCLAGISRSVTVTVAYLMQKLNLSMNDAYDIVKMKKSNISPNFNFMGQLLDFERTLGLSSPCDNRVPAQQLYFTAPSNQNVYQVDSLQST
`O=C(CN1CCN(Cc2ccccc2Cl)C1=O)NC1CCCCCCC1` was tested, and the inhibition was -3.3% (inactive). For `O=C(Nc1ccc(NC(=O)c2ccc(-c3ccc(Br)cc3)o2)cc1)c1ccco1`, the inhibition was -1.3% (inactive). `NC(=O)C1(N2CCCCC2)CCN(CC(=O)Nc2ccc(Oc3ccccc3)cc2)CC1` was tested, and the inhibition was -17% (inactive). For `Cc1c(CN(C)C)c2c(n1C)C(=O)c1ccc(Br)cc1-2`, the inhibition was 1.2% (inactive). For `O=C1/C(=C\c2cccs2)CC2CC1C/C(=C/c1cccs1)C2=O`, the inhibition was 1.2% (inactive). For `Cc1cccc(Nc2nc3c(s2)CCCC3)c1`, the inhibition was 95.3% (active). For `CCOc1ccc(NC(=O)CSc2nc3ccc(OC)cc3[nH]2)cc1`, the inhibition was -0.2% (inactive). For `COc1cc2c(C#N)c(N3CCOCC3)nc(N)c2c(N)n1`, the inhibition was -5.5% (inactive). With `COc1ccccc1/C=C/C=N/NC(=O)CSc1nc2ccccc2n1C` the inhibition was 1.8% (inactive). With `CCCCCCCCNC(=O)CCC(=O)O` the inhibition was -1.5% (inactive). In the case of `COc1ccc(S(=O)(=O)Nc2cccc([N+](=O)[O-])c2C)cc1`, the inhibition is reported as -0.4% (inactive). In the case of `Nc1cc(S(=O)(=O)O)cc2cccc(S(=O)(=O)O)c12`, the inhibition is reported as -2% (inactive). With `CN1C(=O)c2oc3ccc(Br)cc3c(=O)c2C1c1ccncc1` (stereo not drawn) the inhibition was 2.2% (inactive). In the case of `O=C(c1ccc(N2CCN(C(=O)c3ccccc3)CC2)cc1)c1cccc(F)c1`, the inhibition is reported as 4.8% (inactive). `CCCCOCCCNC(=O)N[C@@H](CC(C)C)C(=O)O` was tested, and the inhibition was 7.7% (inactive). `CCCCOC(=O)c1ccc(NC(=O)c2cncc(Br)c2)cc1` was tested, and the inhibition was 2.8% (inactive). In the case of `Cc1ccc(C(=O)Nc2ccc(N3CCOCC3)c(Cl)c2)cc1C`, the inhibition is reported as 5.9% (inactive). In the case of `O=C(Cc1ccccc1)Nc1ccccc1C(=O)N1CCN(Cc2ccccc2)CC1`, the inhibition is reported as 2.5% (inactive). `CC1(C)CC(NC(=O)CCc2ccccc2)CC(C)(C)N1` was tested, and the inhibition was 3.8% (inactive) and -2.1% (inactive). In the case of `CC(=O)Nc1ccc(C(=O)NCc2ccccn2)cc1`, the inhibition is reported as 1.3% (inactive). In the case of `COn1c(C)c(C)c2c3nonc3ccc21`, the inhibition is reported as 86.9% (active). With `Cc1cc2nc(-c3ccc(SCC(=O)N4CCOCC4)nc3)[nH]c2cc1C` the inhibition was 3.3% (inactive). With `CCOc1ccc(CCNc2nc3c(c(=O)n(C)c(=O)n3C)n2CC)cc1OCC` the inhibition was -1% (inactive). `CCc1ccc(-n2c(C)cc(/C=N/NC(=O)c3cccnc3)c2C)cc1` was tested, and the inhibition was 6.1% (inactive). For `COc1ccc2noc3c2c1C(=O)c1ccccc1-3`, the inhibition was 102% (active) and -3.3% (inactive). In the case of `O=C1NC(=S)N(c2ccccc2F)C(=O)/C1=C/c1ccc(OCc2cccc(C(=O)O)c2)cc1`, the inhibition is reported as 68.5% (active). `O=C(NCCN1CCOCC1)c1cnn2c(C(F)(F)F)cc(-c3ccc(Br)cc3)nc12` was tested, and the inhibition was -0.4% (inactive). `O=C1c2ccccc2-c2onc3c(Cl)cc(Sc4ccccc4)c1c23` was tested, and the inhibition was 3.9% (inactive). For `Cc1ccccc1N1C(=O)/C(=C\c2cccs2)SC1=S`, the inhibition was 0.2% (inactive). In the case of `Cc1cc(N2C(=O)NC(=O)/C(=C\c3ccc(N(C)C)o3)C2=O)ccc1Br`, the inhibition is reported as 2.1% (inactive). `O=C(O)c1cc(-c2ccc(/C=N/Nc3ccc([N+](=O)[O-])cn3)o2)ccc1Cl` was tested, and the inhibition was 7.3% (inactive). For `CN(c1ccc(C(=O)N2CCCCC2)cc1)S(=O)(=O)c1ccccc1`, the inhibition was 2.4% (inactive). `CCOc1cccc(=O)c2c(C)oc(C)c12` was tested, and the inhibition was 1.6% (inactive). In the case of `O=C1c2ccccc2-c2onc3ccc(Cl)c1c23`, the inhibition is reported as 13.1% (inactive). With `CN=CC1=C(O)c2ccccc2C1=O` the inhibition was -0.6% (inactive). `NC(=O)C1C(=O)Oc2ccccc2C1=O` (stereo not drawn) was tested, and the inhibition was 1.6% (inactive). For `O=C(Nc1cccc2c1CCCC2)c1ccco1`, the inhibition was -7% (inactive). With `O=C(CN1C(=O)S/C(=C/c2ccccc2F)C1=O)Nc1ccccc1C(=O)O` the inhibition was 6.5% (inactive). With `O=C1c2ccc(-c3nc4ccccc4c(=O)o3)cc2C(=O)N1c1ccc(I)cc1` the inhibition was -0.1% (inactive). With `O=C1C(=O)c2ccccc2C(O)=C1[N+](=O)[O-]` the inhibition was 106% (active). In the case of `CC(C(=O)NCc1ccccn1)N1C(=O)c2ccccc2C1=O` (stereo not drawn), the inhibition is reported as -2.2% (inactive). For `CN1CCN(CCCn2cnc3c(=O)oc4ccccc4c32)CC1`, the inhibition was -0.6% (inactive). For `Cc1nc(=O)c(-c2ccccc2)c(C)n1-c1ccc(O)c(C(=O)O)c1`, the inhibition was -7.4% (inactive). `O=c1/c(=C/c2ccc(-c3ccc(Cl)cc3)o2)sc2nc3ccccc3n12` was tested, and the inhibition was -1.6% (inactive). For `Cc1ccc(-c2ccccc2)n1-c1cccc(C(=O)O)c1`, the inhibition was 2.4% (inactive). For `COCCn1c(SCC(=O)Nc2cccc(OC)c2)nnc1-c1ccc(Cl)cc1`, the inhibition was -2.5% (inactive). For `CCC(=O)Nc1c(C#N)c2nc3ccccc3nc2n1-c1ccc(C)cc1`, the inhibition was 1.4% (inactive). With `CCOCCOC(=O)C1=C(C)N(C)C(=O)NC1c1cc(Cl)c(O)c(OCC)c1` (stereo not drawn) the inhibition was -5.1% (inactive).
